# According to PubChem BioAssay AID1159580 (chemical genetic matrix, 2015):
# Screen size: about 5,500 compounds; about 2,000 (36%) were called active. Another 18% or so got no clear call; they are omitted. The list shows a part of the results. Unmarked numbers belong to inactive results. Rule as the data show it: active = normalized growth mostly below about 0.91 (no sharp cut-off); inconclusive = no clear call, values can overlap the other calls; inactive = mostly above about 0.92.
# Experiment: chemical genetic growth profiling, strain panel (AID 1159580);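 also: tested at 20 µM; growth read once vehicle control cultures reached saturation at 30 °C; 1 = growth at the plate median or of vehicle wells; lower values mean less growth of the strain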
# Details: S. cerevisiae deletion strains, growth OD
smiles,measurement,setting,value
O=C(CSCc1nc(-c2ccc(Cl)cc2)cs1)N/N=C\c1cccs1,normalized growth,"locus YAR019C, strain CDC15, active compounds read low",0.984
same,normalized growth,"locus YBL105C, strain PKC1, active compounds read low",0.97
same,normalized growth,"locus YBR135W, strain CKS1, active compounds read low",0.969
same,normalized growth,"locus YBR136W, strain MEC1, active compounds read low",0.972
same,normalized growth,"locus YBR160W, strain CDC28, active compounds read low",0.969
same,normalized growth,"locus YDL017W, strain CDC7, active compounds read low",0.97
same,normalized growth,"locus YDL028C, strain MPS1, active compounds read low",0.973
same,normalized growth,"locus YDL101C, strain DUN1, active compounds read low",0.978
same,normalized growth,"locus YDL108W, strain KIN28, active compounds read low",0.975
same,normalized growth,"locus YDL132W, strain cdc53, active compounds read low",0.966
same,normalized growth,"locus YDL214C, strain PRR2, active compounds read low",0.91
same,normalized growth,"locus YDR052C, strain DBF4, active compounds read low",0.98
same,normalized growth,"locus YDR054C, strain cdc34, active compounds read low",0.97
same,normalized growth,"locus YDR226W, strain ADK1, active compounds read low",0.972
same,normalized growth,"locus YDR477W, strain SNF1, active compounds read low",0.953
same,normalized growth,"locus YER123W, strain YCK3, active compounds read low",0.908
same,normalized growth,"locus YER133W, strain GLC7, active compounds read low",0.946
same,normalized growth,"locus YFL009W, strain cdc4, active compounds read low",0.971
same,normalized growth,"locus YFL029C, strain CAK1, active compounds read low",0.973
same,normalized growth,"locus YFR003C, strain YPI1, active compounds read low",0.962
same,normalized growth,"locus YFR019W, strain FAB1, active compounds read low",0.929
same,normalized growth,"locus YFR028C, strain CDC14, active compounds read low",0.963
same,normalized growth,"locus YGR040W, strain KSS1, active compounds read low",0.935
same,normalized growth,"locus YGR052W, strain FMP48, active compounds read low",0.948
same,normalized growth,"locus YGR092W, strain DBF2, active compounds read low",0.98
same,normalized growth,"locus YHR030C, strain SLT2, active compounds read low",1.01
same,normalized growth,"locus YHR079C, strain IRE1, active compounds read low",1.03
same,normalized growth,"locus YHR082C, strain KSP1, active compounds read low",0.998
same,normalized growth,"locus YHR205W, strain SCH9, active compounds read low",0.935
same,normalized growth,"locus YIL147C, strain SLN1, active compounds read low",0.975
same,normalized growth,"locus YJL095W, strain BCK1, active compounds read low",0.936
same,normalized growth,"locus YJL128C, strain PBS2, active compounds read low",0.924
same,normalized growth,"locus YJL157C, strain FAR1, active compounds read low",0.95
same,normalized growth,"locus YJR016C, strain ILV3, active compounds read low",0.974
same,normalized growth,"locus YJR066W, strain TOR1 (second series), active compounds read low",0.951
same,normalized growth,"locus YJR066W, strain TOR1, active compounds read low",1.02
same,normalized growth,"locus YKL048C, strain ELM1, active compounds read low",0.944
same,normalized growth,"locus YKL067W, strain YNK1, active compounds read low",0.932
same,normalized growth,"locus YKL101W, strain HSL1, active compounds read low",0.921
same,normalized growth,"locus YKL193C, strain SDS22, active compounds read low",0.972
same,normalized growth,"locus YKL203C, strain TOR2, active compounds read low",1
same,normalized growth,"locus YLR113W, strain HOG1, active compounds read low",0.831 (active)
same,normalized growth,"locus YLR133W, strain CKI1, active compounds read low",0.917
same,normalized growth,"locus YLR403W, strain SFP1, active compounds read low",0.933
same,normalized growth,"locus YML070W, strain DAK1, active compounds read low",0.93
same,normalized growth,"locus YMR001C, strain CDC5, active compounds read low",0.976
same,normalized growth,"locus YMR205C, strain PFK2 (second series), active compounds read low",0.942
same,normalized growth,"locus YMR277W, strain FCP1, active compounds read low",0.98
same,normalized growth,"locus YNL006W, strain LST8, active compounds read low",0.973
same,normalized growth,"locus YNL020C, strain ARK1, active compounds read low",0.925
same,normalized growth,"locus YNL161W, strain CBK1, active compounds read low",0.969
same,normalized growth,"locus YNL183C, strain NPR1, active compounds read low",0.971
same,normalized growth,"locus YNL207W, strain RIO2, active compounds read low",0.967
same,normalized growth,"locus YNL222W, strain SSU72, active compounds read low",0.974
same,normalized growth,"locus YNL307C, strain MCK1 (second series), active compounds read low",0.956
same,normalized growth,"locus YOL078W, strain AVO1, active compounds read low",0.966
same,normalized growth,"locus YOL136C, strain PFK27, active compounds read low",0.866
same,normalized growth,"locus YOR061W, strain CKA2, active compounds read low",0.943
same,normalized growth,"locus YOR119C, strain RIO1, active compounds read low",0.994
same,normalized growth,"locus YOR231W, strain MKK1, active compounds read low",0.927
same,normalized growth,"locus YOR329C, strain SCD5, active compounds read low",0.975
same,normalized growth,"locus YPL031C, strain PHO85, active compounds read low",0.96
same,normalized growth,"locus YPL153C, strain RAD53, active compounds read low",0.969
same,normalized growth,"locus YPL204W, strain HRR25, active compounds read low",0.906
same,normalized growth,"locus YPL209C, strain IPL1, active compounds read low",0.969
same,normalized growth,"locus YPL256C, strain CLN2, active compounds read low",0.965
same,normalized growth,"locus YPR025C, strain CCL1, active compounds read low",0.979
same,normalized growth,"locus YPR106W, strain ISR1, active compounds read low",0.97
same,normalized growth,"locus YPR111W, strain DBF20, active compounds read low",0.952
same,normalized growth,"strain NNK1, active compounds read low",0.966
same,normalized growth,"strain TSCII, active compounds read low",0.968
CC1(NCC(O)COc2cccc3[nH]ccc23)CCC(C(C)(C)NC(=O)CBr)CC1 (stereo not given),normalized growth,"locus YAL040C, strain CLN3, active compounds read low",1.04
same,normalized growth,"locus YCL061C, strain MRC1 (second series), active compounds read low",0.993
same,normalized growth,"locus YDR363W, strain ESC2, active compounds read low",1.03
same,normalized growth,"locus YER002W, strain NOP16, active compounds read low",1.03
same,normalized growth,"locus YGR078C, strain PAC10, active compounds read low",1
same,normalized growth,"locus YGR229C, strain SMI1, active compounds read low",0.997
same,normalized growth,"locus YMR307W, strain GAS1, active compounds read low",0.99
same,normalized growth,"locus YNL175C, strain NOP13, active compounds read low",1.02
same,normalized growth,"locus YNL197C, strain WHI3, active compounds read low",1.02
same,normalized growth,"locus YNL224C, strain SQS1, active compounds read low",1.06
same,normalized growth,"locus YNL322C, strain KRE1, active compounds read low",0.973
same,normalized growth,"locus YOR083W, strain WHI5 (second series), active compounds read low",1.02
same,normalized growth,"locus YPL055C, strain LGE1, active compounds read low",0.968
same,normalized growth,"locus YPL241C, strain CIN2, active compounds read low",1
